This is a sample that favours compounds with a hit; in the whole collection about 0.77% have one here.
Vif-APOBEC3G blk – blocks the Vif interaction with human APOBEC3G | Potency, µM (series often up to 46.1 µM), inactives show at the highest dose activity, negative = active, actives largely listed as inhibitors | Q9HC16 | hit rate 0.076% among 410,000 | HeLa A3G-eYFP + Vif (tagged APOBEC3G with the HIV-1 protein that degrades it), YFP fluorescence, overnight; also: potency is read from the fitted curve at half-maximal effect; % is scaled to controls: 0 for no effect and ±100 for the full control effect; nearly all actives have a fitted effect of over 60% in size
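Read-out is eYFP fluorescence (Ex 488/Em 500-530) from Vif-expressing HeLa A3G-eYFP cells; more signal means A3G escaped Vif-mediated degradation. Cells plated overnight, compound pinned in, incubated overnight at 37 deg C.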
PKM2 activator – increases activity of human pyruvate kinase M2; purified PKM2, Kinase-Glo ATP luminescence, activation; response scale: 0% is enzyme alone, no compound; Potency, µM (series often up to 57.5 µM), inactives show at the top dose activation, most hits filed as activators; hit rate 0.34% among 260,000; AID 1631; also: potency is read from the fitted curve at half-maximal effect; % is scaled to controls: 0 for no effect and ±100 for the full control effect; nearly all actives have a fitted effect of over 55% in size
Target sequence (P14618 whole entry, looked up): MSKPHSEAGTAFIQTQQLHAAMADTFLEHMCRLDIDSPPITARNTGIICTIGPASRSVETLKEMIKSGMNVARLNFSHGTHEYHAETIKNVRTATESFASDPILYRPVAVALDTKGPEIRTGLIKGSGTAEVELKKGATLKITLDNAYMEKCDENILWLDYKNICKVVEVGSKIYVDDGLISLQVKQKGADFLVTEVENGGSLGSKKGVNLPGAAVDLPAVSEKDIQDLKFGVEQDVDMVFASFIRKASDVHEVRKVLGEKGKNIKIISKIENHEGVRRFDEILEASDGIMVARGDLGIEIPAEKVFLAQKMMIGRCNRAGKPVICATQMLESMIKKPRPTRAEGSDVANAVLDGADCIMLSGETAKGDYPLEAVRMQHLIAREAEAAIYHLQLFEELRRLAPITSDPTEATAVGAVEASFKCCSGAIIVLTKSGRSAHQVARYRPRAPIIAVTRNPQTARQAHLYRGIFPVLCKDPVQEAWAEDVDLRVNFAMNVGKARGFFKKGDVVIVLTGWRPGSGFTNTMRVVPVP
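Purified hPK-M2 (>95% pure) converted ADP (0.1 mM final) to ATP with 0.5 mM PEP in 50 mM imidazole pH7.2, KCl, MgCl2, Tween 20, BSA; 1 h at room temperature. ATP detected by Kinase-Glo luminescence.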
IL2 activator – activators of IL-2. hit rate 0.065% among 360,000. activation, % (series mostly up to about 46 µM). IL-2 activation reporter assay, cell-based qHTS; stimulated with anti-CD3/CD4/CD28 beads; in transgenic mouse T cells. AID 652025; in the data active = activation above about 50%; inconclusive = mostly about 30% to 49%; also: 0% is about no effect
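Quantitative HTS in unstimulated transgenic mouse T cells, with memory T cells as non-tolerant control and PMA/ionomycin as tolerance-bypass control. Compound pretreatment lasted 60 minutes before 18 h bead stimulation; EGFP/DsRed fluorescence read.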
Vif-APOBEC3F blk – inhibitors of Vif-A3F interaction. HeLa A3F-eYFP + Vif (tagged APOBEC3F with the HIV-1 protein that degrades it), YFP fluorescence increase. Potency, µM (titrated, usually from 46.1 µM), for the others: at the highest dose activity, negative = active. hit rate 0.2% among 390,000. AID 602313; also: potency is read from the fitted curve at half-maximal effect; % of control where 0% means no effect; nearly all actives have a fitted effect of over 65% in size
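HeLa cells stably expressing A3F-eYFP plus Vif, plated and incubated overnight at 37 deg C, then exposed to compounds overnight at 37 deg C. Blocked degradation read as raised yellow fluorescence (Ex 488/Em 500-530).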
KAT2A inh – blocks human GCN5L2 histone acetyltransferase. Q92830. GCN5L2 HAT assay, ThioGlo1 CoA-SH fluorescence. Potency, µM (highest dose often 58.9 µM), for the others: top-dose activity change, negative = inhibition, usual class: inhibitors. hit rate 0.21% among 390,000; also: potency is read from the fitted curve at half-maximal effect; % is scaled to controls: 0 for no effect and ±100 for the full control effect
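qHTS, 1536-well. 20nM enzyme, pH 7.5 HEPES/EDTA/Tween-20 buffer; 15 min compound preinc., RT. Start: 75uM H3(1-25), 70uM AcCoA, 50uM ThioGlo1. Read Ex340/Em540 at t=0 (autofluorescence flag) and t=20 min.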
GoLoco inh red – blocks human Gai1 binding to RGS12 GoLoco peptide, red readout; P63096; hit rate 0.44% among 230,000; Gai1:RGS12 GoLoco peptide FP, rhodamine, 10 min; Potency, µM (titrated, usually from 61.6 µM), for the others: top-dose activity, negative = inhibition, actives largely listed as inhibitors; active = well fitted inhibition curve with a large enough effect, not every such curve was filed as active; inactive = no such curve, though single readings can be large or run the other way; also: potency is read from the fitted curve at half-maximal effect; % is scaled to controls: 0 for no effect and ±100 for the full control effect; nearly all actives have a fitted effect of over 30% in size
* hit, by the source's call; u = inconclusive; x = no result shown; [ ] = remark or other dose. Unless noted, calls follow the shape of the dose curve; as a rule, active = well fitted curve in the direction sought with a large enough effect; inconclusive = small, poorly fitted or top-dose-only effect, or another doubt; inactive = no such curve, though single readings can be large; an effect the other way counts as inactive or inconclusive.

SMILES	Vif-APOBEC3G blk	PKM2 activator	IL2 activator	Vif-APOBEC3F blk	KAT2A inh	GoLoco inh red
Cc1cc(C)cc(N=Cc2[nH]c3ccc(Br)c(Cl)c3c2O)c1	u	-5%	54*	u	1%	183%
CN(C)c1ccc(/C=C/c2nc3ccccc3c(=O)[nH]2)cc1	-4%	x	61*	10µM*	1%	x
O=C(CSc1nc(=O)n2cc(Cl)ccc2n1)Nc1ccc2c(c1)OCO2	0%	x	312*	1%	-15%	x
O=S(=O)(c1ccc2c(c1)OCCO2)N1CCC(n2cnc3cc(F)ccc32)CC1	-1%	7.1µM*	-2	x	0%	x
C=CCn1c(SCC(N)=O)nc2scc(-c3ccc(C)o3)c2c1=O	-3%	32µM*	-2	2%	-25%	-15%
Nc1n[nH]c(N)c1N=Nc1ccc(F)cc1	6%	x	-1	4%	-25%	4%
O=C1c2sc3nc4n(c(=O)c3c2CCC1Br)CCCCC4 (centres undefined)	2%	23%	0	-18%	-10%	3.2µM*
CN1CCS/C1=C\C=C1/SC(=S)N(CC(=O)O)C1=O	11%	-10%	65*	-13%	-7%	53%
O=C1c2ccccc2C(=O)c2c(Nc3ccc(CCO)cc3)ccc(O)c21	-1%	-13%	-3	-1%	-3%	6%
CCCC(=O)Nc1c(I)cc(I)c(C[C@H](CC)C(=O)O)c1I	x	x	x	x	1%	x
N#CCCSc1ccccc1NC(=O)c1ccc(S(=O)(=O)N2CCCC2)cc1	x	20µM*	x	x	-7%	-12%
Cc1ccccc1NC(=O)c1sc2nc3c(c(-c4ccco4)c2c1N)CCC3	13µM*	1%	14	u	-11%	10%
COc1ccc(S(=O)(=O)N2CCN(Cc3cc(OC)c(O)c(OC)c3)CC2)cc1	5%	2%	1	-6%	-7%	x
CC(C)(C)c1ccc(-c2cn(-c3ccc(Br)cc3)c3[n+]2CCCS3)cc1	-1%	-10%	-3	1%	-4%	35µM*
CCN(CC)CCN(Cc1cc2cc3c(cc2[nH]c1=O)OCCO3)C(=O)NC1CCCCC1	2%	-7%	0	5%	2%	3%
Cn1ccnc1SCC(=O)Nc1ccc([N+](=O)[O-])cn1	5%	14%	1	-10%	-14%	x
CCN1CCN(C(=O)Cn2c(-c3cccs3)cc3ccccc32)CC1	0%	x	x	-2%	-4%	x
CN1C(=O)c2ccc(N3CCCC3)cc2C1=O	2%	-1%	1	-6%	-10%	-18%
N#C/C(=C\c1ccc(O)cc1)c1nc2ccccc2o1	u	0%	57*	u	-8%	13%
Cc1ccc(S(=O)(=O)N2CCN(C(=O)CSc3nncs3)CC2)cc1	3%	18µM*	0	-15%	-11%	-5%
O=C(O)CC(C(=O)O)N1C(=O)/C(=C/C=C/c2ccco2)SC1=S (centres undefined)	0%	7%	1	3%	-13%	-4%
Cc1ccc(NS(=O)(=O)c2c(C)nc3sccn3c2=O)cc1C	6%	4.5µM*	-1	2%	-9%	x
O=C(N/N=C\C=C\c1ccc([N+](=O)[O-])o1)c1cccs1	10µM*	x	1	u	-4%	x
O=C1NC(=S)N/C1=C\c1ccc(N2CCOCC2)cc1	-5%	10%	-1	-1%	1%	132%
O=C(Oc1c(Cl)cc(Cl)c2cccnc12)c1ccco1	-16%	0%	0	-5%	0%	-18%
SMILES	Vif-APOBEC3G blk	PKM2 activator	IL2 activator	Vif-APOBEC3F blk	KAT2A inh	GoLoco inh red
O=C(CSc1nncs1)N1CCN(S(=O)(=O)c2ccccc2)CC1	-2%	26%	0	10%	1%	6%
Cc1cccc(N(Cc2cc3cc(C)ccc3[nH]c2=O)C(=O)c2cccs2)c1	2%	0%	1	-2%	-2%	5%
Cc1cc(O)c2c(c1O)C(=O)c1c(O)cc(C)c(O)c1C2=O	x	x	x	x	2%	2%
O=C(COc1ccc(S(=O)(=O)N2CCc3ccccc32)cc1Cl)NCc1ccccn1	1%	16µM*	-2	-2%	-3%	1%
O=C(c1ccc2c(=O)n(Cc3ccco3)c(=S)[nH]c2c1)N1CCN(c2ccccc2)CC1	0%	13µM*	-1	-13%	-16%	-1%
O=C(CSc1ccc(F)cc1)N1CCN(S(=O)(=O)c2ccccc2)CC1	-1%	3.2µM*	-3	-1%	-4%	4%
CC1=C(C(=O)OCC(C)C)C(c2ccsc2)NC(=O)N1 (centres undefined)	-5%	-2%	-3	7%	-4%	2%
O=c1[nH]c(/C=C/c2cccc3ccccc23)nc2ccccc12	u	-4%	4	13µM*	5%	17%
Cc1ccc(-c2cc(C(=O)N3CC(C)CC(C)C3)c3ccccc3n2)o1 (centres undefined)	5%	27%	0	6%	-15%	x
C=CCOC(=O)C(C#N)c1nc2ccccc2nc1N1CCN(Cc2ccccc2)CC1 (centres undefined)	-8%	3%	2	-3%	-7%	25%
Cc1nn(-c2ccc(S(=O)(=O)O)cc2)c(O)c1N=Nc1ccc(-c2ccc(N=Nc3ccc4c(S(=O)(=O)O)cc(S(=O)(=O)O)c(N)c4c3O)c(O)c2)cc1O.[Cu].[Cu]	x	x	x	x	x	3.2µM*
Cc1cc(N2CCCC2)ccc1/C=C1\NC(=S)N(C)C1=O	u	2%	9	6.3µM*	-2%	234%
O=C1N/C(=C/c2ccc(N3CCCC3)cc2)C(=O)N1c1ccccc1	-14%	-1%	157*	u	0%	6%
COc1ccc(S(=O)(=O)Nc2cccc(S(=O)(=O)N3CCCCCC3)c2)cc1	-1%	-6%	0	-2%	-6%	-9%
Cc1ccc(/C=C/C(=O)N2CC(=O)Nc3ccccc32)o1	0%	17%	0	8%	22µM*	-15%
CN(C)CC1CCCCC1OC(=O)c1ccc(S(=O)(=O)N(C)c2ccccc2)cc1 (centres undefined)	3%	2%	1	5%	3%	x
N#C/C(=C\c1ccc(C#N)cc1)C(=O)c1ccccc1	-5%	22µM*	-2	-18%	2%	-10%
O=C(NC(=S)Nc1cccc(C(F)(F)F)c1)c1csnn1	1%	-8%	-2	-9%	-13%	2%
O=C(Cn1c2c(c(-c3ccccc3Cl)cc1=O)CCC2)NCC1CCCO1 (centres undefined)	0%	3%	-1	8%	-1%	-1%
N#C/C(=C/c1ccccc1)C(=O)NCc1ccccc1	-16%	1%	0	-37%	-11%	12%
COc1ccc2nc(SCC(=O)N3CC(=O)Nc4ccccc43)c(C#N)cc2c1	10µM*	6%	4	22µM*	u	6%

Screening results as filed in PubChem.
